For 2 compounds, Potency results are on record in PubChem BioAssay AID588346 (National Center for Advancing Translational Sciences (NCATS), 2011).

Results filed as inconclusive are left out. Entries that show only a call come without a potency. Activity calls are given as the source filed them. The call rests on the fitted dose curve; in most records, active means well fitted curve in the direction sought with a large enough effect; inconclusive means small, poorly fitted or top-dose-only effect, or another doubt; inactive means no such curve, though single readings can be large or run the other way.

The assay in a line: qHTS Assay for Inhibitors of Histone Lysine Methyltransferase G9a: Hit Confirmation in b-rIgG Counterscreen. The settings on record: AlphaScreen b-rIgG bead counterscreen, signal interference; series mostly up to 55.7 µM. An excerpt: Methylated lysines, on the N-terminal tails of histone proteins serve as epigenetic markers to recruit factors that can then modify local chromatin structure to lead to functional consequences. G9a and other members of the SUV39 family of the SET domain-containing superfamily of histone lysine methyltransferases (HMT) have been identified to specifically methylate Lys9 of histone H3 (H3K9). G9a catalyzes the mono- and di-methylation of H3K9 in mammalian euchromatic regions, where the resulting H3K9me2 is indicative of transcriptional repression. […] The inhibition of G9a will result in transcriptional activation and work synergistically with DNA methyltransferase and histone deacetylase inhibitors, to kill cancer cells. This qHTS assay for identification of G9a inhibitors is a chemiluminescence based AlphaScreen (PerkinElmer). Methylation of biotinylated-histone peptide is measured through specific antibody-based detection, in conjunction with streptavidin-coated donor and anti-IgG antibody-coated acceptor beads. The method is particularly well suited for detection of inhibitors acting by the desired histone peptide competitive mechanism and is applicable to testing other HMTs. Although AlphaScreen has significant advantages with its utility in a variety of epigenetic target assays, the primary screening data provided in this deposition should be used with caution due to the prevalence of screening artifacts. Because an AlphaScreen counterscreen is highly recommended to be run against any putative actives to eliminate non specific artifacts, this assay was used as a counterscreen. Quinn et al. A chemiluminescence-based method for identification of histone lysine methyltransferase inhibitors. Mol Biosyst 6(5): 782-8. 2010. PMID: 20567762 [2] Baell,Holloway. New substructure filters for removal of pan assay interference compounds (PAINS) from screening libraries and for their exclusion in bioassays. J Med Chem. 53(7):2719-40. 2010. PMID: 20131845 NIH Chemical Genomics Center [NCGC] NIH Molecular Libraries Probe Production Network [MLPCN] MLPCN Grant: MH084681-02 Assay Submitter (PI): Structural Genomic Consortium - Toronto, Peter Brown
Biotinylated rabbit-IgG (b-rIgG) (Santa Cruz Biotechnology, Inc., Santa Cruz, CA) was added to 1,536-well plates in a 3 uL dispense. Compounds were added in a 23 nL pin-transfer step, and plates were incubated at room temperature for 15 min. Streptavidin-coated donor and anti-rIgG acceptor AlphaScreen beads were added (1 uL) for final concentrations of 20 ug/mL each bead and 1 nM b-rIgG, and plates read on the Envision after a 15 min incubation at room temperature in the dark.
Take `CC1=NN(c2nc3ccccc3[nH]2)C(=O)C1Cc1ccccc1` (configuration not stated): the Potency entry is “inactive”.

For the compound `CCc1nnc(NC(=O)c2cccc(C(=O)Nc3nnc(CC)s3)n2)s1`, the Potency result is “inactive”.
